Assay results as given in PubChem BioAssay (NCATS).
Active and inactive are the calls of the source. Entries that show only a call come without a potency. Calls come from the whole dose curve; as a rule, active = well fitted activation curve with a large enough effect; inconclusive = small, poorly fitted or top-dose-only effect; inactive = no such curve, though single readings can be large or run the other way.

biological target: Cytochrome P450 3A4 (Homo sapiens) (UniProt P08684); test: qHTS Assay for Activators of Cytochrome P450 3A4 (AID 885); conditions: recombinant CYP3A4, Luciferin-PPXE luminescence, 60 min; series mostly up to 57.1 µM; note: nearly all actives have a fitted effect of over 65% in size
Method in brief: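 Using 20nM recombinant human CYP3A4 in potassium phosphate (200mM), substrate Luciferin-PPXE at 25uM, luminescent luciferin detection followed a 60-min RT NADPH reaction; data scaled to 57 uM ketoconazole.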

Chain of Cytochrome P450 3A4 (Homo sapiens) (P08684 whole entry, looked up): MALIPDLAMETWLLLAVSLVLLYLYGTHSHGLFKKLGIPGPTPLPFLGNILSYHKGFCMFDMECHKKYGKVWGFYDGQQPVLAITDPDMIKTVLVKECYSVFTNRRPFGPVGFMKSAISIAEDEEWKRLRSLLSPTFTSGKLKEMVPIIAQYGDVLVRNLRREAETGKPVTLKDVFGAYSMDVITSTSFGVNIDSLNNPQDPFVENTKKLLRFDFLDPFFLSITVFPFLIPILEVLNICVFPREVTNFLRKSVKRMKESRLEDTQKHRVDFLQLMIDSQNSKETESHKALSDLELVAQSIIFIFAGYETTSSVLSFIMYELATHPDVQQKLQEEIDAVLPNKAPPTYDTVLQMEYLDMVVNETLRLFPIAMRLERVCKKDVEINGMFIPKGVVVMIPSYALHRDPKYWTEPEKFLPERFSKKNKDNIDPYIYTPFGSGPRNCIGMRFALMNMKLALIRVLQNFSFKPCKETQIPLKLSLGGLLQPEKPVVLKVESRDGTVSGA

SMILES	Potency	activity change, positive = activation
COC(=O)N1[C@H](C)C=C[C@]1(Cc1ccccc1)C(=O)NCc1ccc(N(C)C)cc1	inactive	
C#CCCCO/N=C1/C[C@@H](O)[C@@H](O)[C@@H]2[C@@H]3C(=O)N(C[C@@H]4CCCO4)C(=O)[C@H]3CC[C@H]12		-43.2% [at 11.4 µM] (inactive)
CCOC(=O)N/N=C1/C[C@@H](O)[C@@H](O)[C@@H]2[C@@H]3C(=O)N(Cc4ccc5c(c4)OCO5)C(=O)[C@H]3CC[C@H]12		-58.6% [at 11.4 µM] (inactive)
CC(=O)O[C@H]1C2=CO[C@H](C)[C@H]3[C@H]4C5=C([C@H](O)[C@H]6O[C@@H]6C5=O)[C@H](O[C@H]4C)[C@@]23C(=O)[C@H]2O[C@@H]21		-42.7% [at 11.4 µM] (inactive)
CCC1=C2CC[C@H]3C(=O)NC(=O)[C@H]3[C@H]2[C@@]2(C)C(=NCC3CC3)OC(=O)N2C1=O	inactive	
COC(=O)c1cccc(C23CC4(C2)[C@H](CN(Cc2ccc(C(F)(F)F)cc2)[C@@H]4c2ccccc2)C3c2ccc(C(F)(F)F)cc2)c1 (stereo partly drawn)	inactive	
COC(=O)[C@@H]1C[C@H]2CC[C@H](O)C[C@H]2N1Cc1ccc(C(F)(F)F)cc1	inactive	
COC(=O)c1cccc(C23CC4(C2)[C@H](CN(C)[C@@H]4c2ccccc2)C3c2ccc(Cl)nc2)c1 (stereo partly drawn)	inactive	
Cc1nc(NC2CCCCC2)c2nc(-c3ccccc3)n(CCCN3CCOCC3)c2n1	inactive	
CO[C@@H]1/C=C\CC(=O)N[C@@H](C)C(=O)OC[C@H](NS(=O)(=O)c2ccc(C)cc2)[C@H](C)/C=C\CC(=O)OC[C@H]1C		-37.9% [at 11.4 µM] (inactive)
COC(=O)[C@@H]1C[C@@]2(O)[C@H](O)[C@H](O)[C@H](O)C[C@H]2N1Cc1ccc(C(F)(F)F)cc1	inactive	
CCC1=C2CC[C@H]3C(=O)N(CC)C(=O)[C@H]3[C@H]2[C@@]2(C)C(=NCC(=O)OC)OC(=O)N2C1=O	inactive	
O=C1[C@H]2[C@H]3[C@H](O)[C@H](O)C/C(=N/OCc4ccccc4)[C@H]3CC[C@@H]2C(=O)N1Cc1ccc2c(c1)OCO2		-96.1% [at 11.4 µM] (inactive)
